PubChem BioAssay (NCI)
Values joined by “and” are separate entries in the source; they are usually repeats but may differ in a detail not shown here. Identical values can stand only once. Compounds without any hit were thinned out: in the full panel of roughly 83,000, 20% have a hit.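 Cells were grown in 96-well plates and exposed to the test compound at a single concentration for 48 hours; results are reported as percent growth, with values below 10 considered active.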 Some compounds were tested as several samples or in several runs, with calls that do not always agree. Active and inactive are the calls of the source.

Experiments:
Assay in all cases: NCI-60 one-dose screen, 48 h (100 = growth as untreated, 0 = no growth, -100 = all killed)
Conditions in all cases: 10 µM unless noted
HCT-15 colon = system: HCT-15 colon
HT29 colon = system: HT29 colon
SNB-75 CNS = system: SNB-75 CNS
SNB-19 CNS = system: SNB-19 CNS
U251 CNS = system: U251 CNS
PC-3 prostate = system: PC-3 prostate
SK-MEL-5 melanoma = system: SK-MEL-5 melanoma
UACC-62 melanoma = system: UACC-62 melanoma
LOX IMVI melanoma = system: LOX IMVI melanoma
SK-MEL-28 melanoma = system: SK-MEL-28 melanoma
SK-MEL-2 melanoma = system: SK-MEL-2 melanoma
EKVX NSCLC = system: EKVX NSCLC
SN12C renal = system: SN12C renal
UO-31 renal = system: UO-31 renal
TK-10 renal = system: TK-10 renal
ACHN renal = system: ACHN renal
CAKI-1 renal = system: CAKI-1 renal
CCRF-CEM leukemia = system: CCRF-CEM leukemia
MOLT-4 leukemia = system: MOLT-4 leukemia
A498 renal = system: A498 renal

| Structure (SMILES) | growth (HCT-15 colon) | growth (HT29 colon) | growth (SNB-75 CNS) | growth (SNB-19 CNS) | growth (U251 CNS) | growth (PC-3 prostate) | growth (SK-MEL-5 melanoma) | growth (UACC-62 melanoma) | growth (LOX IMVI melanoma) | growth (SK-MEL-28 melanoma) | growth (SK-MEL-2 melanoma) | growth (EKVX NSCLC) | growth (SN12C renal) | growth (UO-31 renal) | growth (TK-10 renal) | growth (ACHN renal) | growth (CAKI-1 renal) | growth (CCRF-CEM leukemia) | growth (MOLT-4 leukemia) | growth (A498 renal) |
| --- | --- | --- | --- | --- | --- | --- | --- | --- | --- | --- | --- | --- | --- | --- | --- | --- | --- | --- | --- | --- |
| Cn1c(SSc2ccc(-c3cccnc3)n2C)ccc1-c1cccnc1 | 111% (inactive) and 104% (inactive) | 110% (inactive) and 115% (inactive) | 89.4% (inactive) and 97.7% (inactive) | 110% (inactive) and 109% (inactive) | 72.6% (inactive) and 106% (inactive) | 65% (inactive) and 68.2% (inactive) | 95.6% (inactive) and 91.6% (inactive) | 82.5% (inactive) and 109% (inactive) | 59% (inactive) and 98.2% (inactive) | 98.9% (inactive) and 104% (inactive) | 106% (inactive) and 107% (inactive) | 94.8% (inactive) and 99.5% (inactive) | 100% (inactive) and 114% (inactive) | 95.8% (inactive) and 104% (inactive) | 117% (inactive) and 102% (inactive) | 119% (inactive) and 108% (inactive) | 94.3% (inactive) and 103% (inactive) | 45.2% (inactive) and 68.6% (inactive) | 80.2% (inactive) and 17.5% (inactive) |  |
| Cc1cc(-c2ccc(NS(=O)(=O)c3ccccc3)c(C)c2)ccc1NS(=O)(=O)c1ccccc1 | 84.8% (inactive) and 84.9% (inactive) | 74.2% (inactive) and 99.7% (inactive) | 72.6% (inactive) and 105% (inactive) | 91.4% (inactive) and 101% (inactive) | 94% (inactive) and 95.2% (inactive) | 63.1% (inactive) and 78.7% (inactive) | 87.2% (inactive) | 55.8% (inactive) and 63.5% (inactive) | 84% (inactive) and 75% (inactive) | 92.2% (inactive) and 109% (inactive) | 85% (inactive) and 102% (inactive) | 61.5% (inactive) and 73.6% (inactive) |  | 66.7% (inactive) and 108% (inactive) | 83.4% (inactive) and 109% (inactive) | 81.2% (inactive) and 96.7% (inactive) | 61.3% (inactive) and 98.8% (inactive) | 80.5% (inactive) and 86.6% (inactive) | 41% (inactive) and 56.3% (inactive) |  |
| COc1c(/C(C)=N/N=c2sc(C(C)=O)nn2-c2ccc(Cl)cc2)c(Oc2ccccc2)c(OC)c2occc12 | 102% (inactive) and 92.6% (inactive) | 108% (inactive) and 86.1% (inactive) | 80.6% (inactive) and 90.1% (inactive) | 96.1% (inactive) and 98.1% (inactive) | 99.5% (inactive) and 97.2% (inactive) | 102% (inactive) and 88% (inactive) | 100% (inactive) and 103% (inactive) | 96.1% (inactive) and 84.7% (inactive) | 91.8% (inactive) and 96% (inactive) | 112% (inactive) | 111% (inactive) and 114% (inactive) | 93.1% (inactive) and 99.8% (inactive) | 104% (inactive) and 98.8% (inactive) | 75.8% (inactive) and 72.3% (inactive) | 124% (inactive) and 118% (inactive) | 109% (inactive) and 101% (inactive) | 82% (inactive) and 64.5% (inactive) | 106% (inactive) | 103% (inactive) and 89.3% (inactive) |  |
| CCN1CCN(CCNc2nccc(-c3c(-c4cccc(O)c4)nc4sccn34)n2)S1(=O)=O | 67.7% (inactive) and 59% (inactive) | 45.3% (inactive) and 50.4% (inactive) | 62.6% (inactive) and 50.2% (inactive) | 104% (inactive) and 117% (inactive) | 90.4% (inactive) and 93.2% (inactive) | 63.9% (inactive) and 77.9% (inactive) | 51% (inactive) and 32.4% (inactive) | 0.351% (active) and 0.223% (active) | 37.7% (inactive) and 30.9% (inactive) | 23.7% (inactive) and 20.5% (inactive) | 11.2% (inactive) and 27.5% (inactive) | 110% (inactive) and 111% (inactive) |  | 67.9% (inactive) and 58.3% (inactive) | 92.8% (inactive) | 47.5% (inactive) and 33.5% (inactive) | 44.2% (inactive) and 34% (inactive) | 67.4% (inactive) and 62.1% (inactive) | 89.7% (inactive) and 81.7% (inactive) |  |
| N#C/C(=C/c1c(O)ccc2ccccc12)C(N)=O | 100% (inactive) | 101% (inactive) | 87.4% (inactive) | 109% (inactive) | 103% (inactive) | 94% (inactive) | 94.1% (inactive) | 104% (inactive) | 55.9% (inactive) | 110% (inactive) | 87.6% (inactive) |  | 108% (inactive) | 54% (inactive) | 114% (inactive) | 92.4% (inactive) | 84% (inactive) |  | 92.4% (inactive) | 107% (inactive) |
| CCOc1ccc2cc(-c3nn(CC4CCNCC4)c4ncnc(N)c34)ccc2c1 | 81.7% (inactive) and 29.8% (inactive) | 69.6% (inactive) and 18.5% (inactive) | 52.9% (inactive) and 24.8% (inactive) | 102% (inactive) and 65.9% (inactive) | 83.3% (inactive) and 40.2% (inactive) | 78% (inactive) and 31.4% (inactive) | 90.5% (inactive) and -2.12% (active) | 14.7% (inactive) | 83% (inactive) and 5.47% (active) | 104% (inactive) and -35.3% (active) | 108% (inactive) | 101% (inactive) and 55.6% (inactive) | 82.9% (inactive) and 28.9% (inactive) | 68.8% (inactive) and 45.7% (inactive) | 77.1% (inactive) and 80.5% (inactive) | 102% (inactive) and 49.5% (inactive) | 95.4% (inactive) and 81.9% (inactive) | 88.4% (inactive) and 9.5% (active) | 66.1% (inactive) and -12.1% (active) |  |
| O=C(Nc1cccc(Cl)c1)c1cc2ccccc2cc1O | 16.3% (inactive) and 9.55% (active) | 104% (inactive) and 60.1% (inactive) | 45.7% (inactive) and 33.6% (inactive) | 13.2% (inactive) | 13% (inactive) and 6.25% (active) | 1.88% (active) and -4.44% (active) | -14.7% (active) and -23.9% (active) | 13.8% (inactive) and 18.4% (inactive) | 25.3% (inactive) and 11% (inactive) | 35.7% (inactive) and 42% (inactive) | 27.3% (inactive) and 7.7% (active) | 10.5% (inactive) and 15.9% (inactive) |  | 5.45% (active) and -9.87% (active) | 54.7% (inactive) and 26.8% (inactive) | 12.8% (inactive) and 12.2% (inactive) | 3.2% (active) and -1.64% (active) | 38.2% (inactive) and 53.2% (inactive) | 26.3% (inactive) and 11.1% (inactive) | -33.6% (active) |
| Nc1cc(-c2cccc(OC(F)(F)F)c2)nc2ccc(N3CCCC3)cc12 | 7.95% (active) and 7.96% (active) and 7.69% (active) | 1.32% (active) and 5.14% (active) and -8.94% (active) | 29.7% (inactive) and 34.7% (inactive) | 31% (inactive) and 30.5% (inactive) and 23% (inactive) | -3.82% (active) and 5.25% (active) and 1.38% (active) | 20.5% (inactive) and 22.2% (inactive) and 18.3% (inactive) | -41.1% (active) and -39.4% (active) and -14.8% (active) | 8.8% (active) and 27.2% (inactive) and 38.7% (inactive) | 2.06% (active) and 12.6% (inactive) and 20.4% (inactive) | -57.4% (active) and 37.1% (inactive) and 52.9% (inactive) | 11.9% (inactive) and 37.9% (inactive) and 12.2% (inactive) | 30.1% (inactive) and 29.9% (inactive) and 38.4% (inactive) | 25.8% (inactive) and 27.9% (inactive) and 25.9% (inactive) | -6.86% (active) and 12.7% (inactive) and 14.1% (inactive) | 46.7% (inactive) and 44.3% (inactive) and 40.9% (inactive) | 27.4% (inactive) and 28.9% (inactive) and 26.3% (inactive) | 30.7% (inactive) and 35.3% (inactive) and 41.7% (inactive) | -15.1% (active) and 2.73% (active) and 4.3% (active) | 10.7% (inactive) and 12.7% (inactive) and 12.8% (inactive) |  |
| CCOc1ccc2nc3cc(N)ccc3c(N)c2c1 | 107% (inactive) and 90% (inactive) | 75.7% (inactive) and 60.7% (inactive) | 47.6% (inactive) | 10.5% (inactive) | -12.6% (active) and 5.58% (active) | 61.8% (inactive) and 75.6% (inactive) | 43.2% (inactive) | 73.8% (inactive) | 82.5% (inactive) | 75.5% (inactive) and 89.8% (inactive) | 20% (inactive) and 24.6% (inactive) | 57.3% (inactive) and 80% (inactive) | 18.5% (inactive) | 74.9% (inactive) and 63% (inactive) |  | 90% (inactive) and 83.7% (inactive) | 100% (inactive) and 108% (inactive) | 68.5% (inactive) and 54.2% (inactive) |  |  |
